Arbovirus inh = blocks arbovirus infection. arbovirus infection cell-based antiviral screen. inhibition, % at 10 µM. actives 0.37% (n = 200,000); in the data active means inhibition above about 30%
S1P3 antagonist = S1P3 (human) receptor antagonism | AID 485 | CHO S1P3 NFAT-BLA reporter, FRET fluorescence, antagonist mode | actives 0.27% (n = 170,000) | inhibition, % at 4.98 µM | Q99500;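 active means inhibition above the plate cutoff, the mean inhibition of test wells on that plate plus 3 SD, cut at about 28% in these data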;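 further: cells challenged with S1P at its EC80 of 0.8 µM; blue over green emission ratio from cleaved BLA substrate after 4 h stimulation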
S1P4 ag = agonists of human S1P4 receptor; O95977; S1P4-expressing cell line, agonist reporter assay; activation, % at 4.98 µM; actives 0.35% (n = 220,000); in the data active means activation above about 11%
Target sequence (O95977 whole entry, looked up): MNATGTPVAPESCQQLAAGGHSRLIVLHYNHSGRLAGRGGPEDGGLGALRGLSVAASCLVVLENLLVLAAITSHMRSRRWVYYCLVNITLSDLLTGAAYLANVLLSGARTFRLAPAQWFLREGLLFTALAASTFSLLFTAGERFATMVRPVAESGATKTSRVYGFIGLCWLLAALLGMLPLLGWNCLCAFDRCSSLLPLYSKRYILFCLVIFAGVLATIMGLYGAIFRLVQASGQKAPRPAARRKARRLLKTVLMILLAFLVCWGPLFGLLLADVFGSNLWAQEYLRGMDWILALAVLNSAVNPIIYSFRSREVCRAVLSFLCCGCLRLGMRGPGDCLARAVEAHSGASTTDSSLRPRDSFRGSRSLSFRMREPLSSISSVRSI
Redox H2O2 prof = compounds producing H2O2 with reducing agent – biochemical, NIH compound library profiling, artefact control for MLSCN library redox annotation, primary screen. AID 878. activation, % at 10 µM. actives 0.03% (n = 200,000). DTT-dependent redox cycling H2O2, phenol red/HRP absorbance; 100% = 100 µM peroxide control, 0% = buffer;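 active means activation of at least 50% relative to the plate's high and low controls in the primary single-dose screen; inactive means activation below 50%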;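 further: compound incubated with DTT at 0.8 mM final as the reducing agent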
p97 ATPase inh = human p97 ATPase inhibition; P55072; inhibition, % at 8 µM; recombinant p97 ATPase, Kinase-Glo ATP luminescence, 3 h; actives 0.42% (n = 220,000); in the data active means inhibition above about 15%
S1P4 antag = human S1P4 receptor antagonism; O95977; AID 1510; inhibition, % at 4.98 µM; actives 0.26% (n = 220,000); S1P4-expressing cells, antagonist mode, reporter read-out; in the data active means inhibition above about 29%
Large screens that a line does not name were inactive. In the library only some 1.6% were active in any assay of this set; here they are far more common.

Nc1c(C(=O)O)sc2nc(-c3ccccc3)cc(-c3ccc(F)cc3)c12	none (no result: Arbovirus inh, Redox H2O2 prof)
CCOC(=O)C1=Nc2ccccc2C1=[N+]=[N-]	Arbovirus inh 45 (no result: S1P3 antagonist)
CCCCNC(=O)CCCn1c(=S)[nH]c2cc3c(cc2c1=O)OCO3	p97 ATPase inh 17.3 (no result: S1P3 antagonist)
O=C(Cn1c(C(F)(F)F)nc2ccccc21)NCCN1CCCC1	none
Cc1ccc(NC(=S)N=Nc2c(O)n(C)c3ccc(S(=O)(=O)N4CCOCC4)cc23)cc1C	none
O=c1[nH]c2ccc(S(=O)(=O)N3CCN(c4ccccc4F)CC3)cc2s1	Arbovirus inh 38 (no result: S1P3 antagonist)
Cc1ccc(OCCSCc2nnc(NC(=O)Nc3cccc(Cl)c3)s2)cc1	Arbovirus inh 38.0
COc1ccccc1-c1cc(C(F)(F)F)nc(S(=O)(=O)CCCC(=O)NC(C)C)n1	none
O=C(N/N=C/C=C/c1ccc([N+](=O)[O-])cc1)C1COc2ccccc2O1 (stereo unspecified)	none
COc1ccc(NC(=O)/C=C/c2c(Cl)nc3ccccn23)cc1	none
O=C(/C=C/c1ccccc1[N+](=O)[O-])NCc1cccnc1	none
O=C(N/N=C/C1CC=CCC1)c1cc(-c2cccnc2)nc2ccccc12 (stereo unspecified)	none
O=C(CSc1nc2scc(-c3ccco3)c2c(=O)n1-c1ccccc1)N1CCOCC1	none
COc1ccc(-n2c(C(C)(C)C)csc2=Nc2c(C)n(C)n(-c3ccccc3)c2=O)cc1	none
COc1ccc(-c2cc(-c3ccc(Br)cc3)nc3ncnn23)cc1OC	Arbovirus inh 72.1 (no result: S1P3 antagonist)
Cc1ccc(/C=C(\CCC(=O)O)c2nc3ccccc3s2)cc1[N+](=O)[O-]	none
O=S(=O)(O/N=C1\CCCc2ccccc21)c1ccccc1	none (no result: S1P3 antagonist)
CCC1=NN2C(=N)/C(=C\c3cccn3-c3c(C)cccc3C)C(=O)N=C2S1	Arbovirus inh 31.4
Cc1ccc(NC(=O)CSc2nnc3ccccn23)cc1S(=O)(=O)N1CCOCC1	none
CCN=c1scc(C)n1/N=C/c1ccc(O)c(O)c1O	none (no result: S1P3 antagonist)
Cc1ccc(N2CCN(C(=O)N3CCOCC3)CC2)c(C)c1	none
Cc1ccc(O)c(-c2cc(C(F)(F)C(F)F)[nH]n2)c1	Arbovirus inh 34 (no result: S1P3 antagonist)
Cc1nc2ccccc2c(=O)n1NC(=O)c1c(O)c2ccccc2n(C)c1=O	S1P3 antagonist 73 (no result: S1P4 ag, Redox H2O2 prof, p97 ATPase inh, S1P4 antag)
CCc1ccc(C2C(C#N)=C(N)SC(N)=C2C#N)s1	none
CC1CC(C)(C)NC(=S)O1 (stereo unspecified)	none
COc1ccc(Cn2c(C)c(C)c(C#N)c2NC(=O)Nc2cccc(C)c2)cc1	Arbovirus inh 52.1 (no result: S1P3 antagonist)
COc1cc(/C=C2\SC(=O)N(c3ccc(Cl)cc3)C2=O)cc([N+](=O)[O-])c1O	Arbovirus inh 57.2
O=C(CSc1ncccn1)NCc1cccs1	none
O=C(NNC(=S)NC1CCCCC1)c1ccc(Cl)s1	Arbovirus inh 38
COc1ccc(NS(=O)(=O)c2cc(NC(=O)/C=C/c3cccs3)ccc2N2CCOCC2)cc1	Arbovirus inh 64.3
O=C(O)C1CCCCC1C(=O)Nc1nc(-c2ccc(Cl)s2)cs1 (stereo unspecified)	Arbovirus inh 38
Nc1cc(N)c(OCC(F)(F)F)cc1OCC(F)(F)F	p97 ATPase inh 19
Nc1[nH]nc2nc(NCc3ccccc3)c3c(c12)CCN(Cc1ccccc1)C3	Arbovirus inh 49 (no result: S1P3 antagonist)
COc1ccc(Cn2c(C)c(C)c(C#N)c2NC(=O)Nc2ccccc2)cc1	none (no result: S1P3 antagonist)
COc1ccccc1-c1cc(C(F)(F)F)nc(S(=O)(=O)CCCC(=O)Nc2cccnc2Cl)n1	S1P4 antag 49.9
N=c1oc2cc(O)ccc2cc1C(=O)Nc1ccccn1	S1P4 ag 73.7
COc1ccccc1CCN=C(N)NS(=O)(=O)c1ccccc1	none
CCC1=NN2C(=N)/C(=C\c3cccn3-c3ccc(C)cc3C)C(=O)N=C2S1	Arbovirus inh 39.4
O=C(CCS(=O)(=O)c1ccccc1)Nc1nc(-c2cccs2)cs1	none
COC(=O)C1CCN(C(=O)COc2cc3sc(C)nc3c3sccc23)CC1	S1P3 antagonist 55
COc1ccc(NC(=S)Nc2cnc3ccccc3c2)c(OC)c1	none
CC(C)OC(=O)c1c(NC(=O)c2cccs2)sc2c1CCCC2	none
CN(c1ccccc1)c1ccc(/C=C(\CCC(=O)O)c2nc3ccccc3s2)cc1[N+](=O)[O-]	Arbovirus inh 37.1
O=C(NCCCN1CCC(Cc2ccccc2)CC1)C1CC(=O)N(C2CCCC2)C1 (stereo unspecified)	S1P3 antagonist 103.5
Cc1ccc(CNC(=O)c2sc3nc4c(c(C(F)(F)F)c3c2N)CCC4)cc1	none (no result: S1P3 antagonist)
O=C(CSc1nnc(NC(=O)c2c(F)cccc2F)s1)Nc1ccc(F)cc1	Arbovirus inh 37
Cc1nc2c(nnn2Cc2ccccc2)c(=O)[nH]1	none
Cc1ccc(NC(=O)CSc2nnc3n2CCCCC3)cc1	none
CC(C)Oc1ccc(-c2nn(-c3ccccc3)cc2/C=c2\sc3ncnn3c2=O)cc1	Arbovirus inh 33.8
NC(=O)CSc1nc2scc(-c3ccco3)c2c(=O)n1-c1ccccc1	p97 ATPase inh 15
Cc1ccc(NC(=O)c2c(O)c3ccccc3n(C)c2=O)nc1	Arbovirus inh 33 (no result: S1P3 antagonist)
CC(C)(C)c1ccc(C(=O)Nc2sc3c(c2C(=O)O)CCC3)cc1	Arbovirus inh 31.9
CCOc1ccc(-c2onc(C(F)(F)F)c2-c2cscn2)c(O)c1	p97 ATPase inh 28.5 (no result: S1P3 antagonist)
COc1ccccc1NC(=S)NCc1ccc2c(c1)OCO2	none
O=C(CCn1c(=O)sc2ccccc21)NCCCn1ccnc1	Arbovirus inh 30
O=C(Nc1ccc(N2CCCC2)c(Cl)c1)c1ccc([N+](=O)[O-])o1	S1P4 antag 90
Cc1nnc(NC(=O)Nc2cccc(Cl)c2)s1	none
COc1cccc(NC(=O)CCSc2ccc(C)cc2)c1	none
O=C(O)c1cccc(-n2cccc2/C=C2/NC(=O)N(c3cccc(Cl)c3)C2=O)c1	none (no result: Arbovirus inh, Redox H2O2 prof)
CC(C)Cn1c2c(c(O)c(C(=O)Nc3nccs3)c1=O)CCCC2	Arbovirus inh 37.0
COc1ccc(-c2c3c(cc(C)[n+]2[O-])oc2ccc(OC)cc23)cc1	Arbovirus inh 40
O=C(CSc1nnc(Cc2cccs2)n1-c1ccc(Cl)cc1)NCc1ccc2c(c1)OCO2	none (no result: S1P3 antagonist)
C/C(=N\NC(=O)c1ccccc1)c1nc2ccccc2n1C	Arbovirus inh 41
COc1cccc(C2/C(=C(\O)c3ccc4c(c3)OCCO4)C(=O)C(=O)N2CCCN(C)C)c1OC (stereo unspecified)	S1P4 ag 38.0 (no result: Arbovirus inh, S1P3 antagonist)
FC(F)(F)c1cnc(Sc2nc3nccc(-c4ccc(Cl)cc4)n3n2)c(Cl)c1	none (no result: S1P3 antagonist)
O=[N+]([O-])c1c(Nc2ccccc2)ccc2nonc12	none (no result: S1P3 antagonist)
COC(=O)c1c(C)n(-c2ccccc2)c2ccc(O)cc12	none
O=C(NCCO)Nc1ccc2nc(-c3ccco3)c(-c3ccco3)nc2c1	p97 ATPase inh 44.2

High-throughput results (PubChem)
